Compound activity (PubChem BioAssay)
Compounds with a hit are over-represented: about 4.6% of the library has one in this group of screens.
ssDAF-12 act: activates DAF-12 receptor from parasite S. stercoralis; activation, % at 6.8 µM; HEK293 ssDAF-12/GRIP1 lit1-tk-luc reporter, luminescence; % of 3 µM dafachronic acid response; 370,000 compounds, 1% hits; AID 652126;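 active = activation above the mean over all tested compounds plus 3 SD, cut at about 0.9% in these data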;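 also: 0% = DMSO-only wells and 100% = 3 µM delta7-dafachronic acid wells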
hgDAF12 agonist: activates the H. glycines DAF-12 receptor ligand-binding domain; activation, % at 6.8 µM; HEK293 GAL4-hgDAF12 UAS-luciferase reporter, agonist luminescence; normalized to butyrate control; 370,000 compounds, 1.8% hits;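 active = activation above a cutoff set at the mean of all screened compounds plus 3 SD, cut at about 10% in these data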;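 also: 0% = DMSO wells and 100% = sodium butyrate wells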
Wee1 stabilizer: blocks degradation of human Wee1 kinase; P30291; HeLa Luc-Wee1K328M stability, luciferase luminescence; 100% = proteasome inhibitor MG132 effect; reporter increase, % at 5 µM; 220,000 compounds, 1.2% hits; AID 1321;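 active = activation above the mean of all tested compounds plus 3 SD, set per screening run, cut at about 8.8% in these data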;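 also: cells exposed to compound for 20 h before luminescence read; 0% = DMSO alone and 100% = MG132 at 30 µM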
DAX1 inh-1: inhibitors of human orphan nuclear receptor DAX1 (NR0B1) | P51843 | HEK293 Gal4-DAX1 luciferase reporter, luminescence | inhibition, % at 6.75 µM | 340,000 compounds, 0.99% hits | AID 504766;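 active = inhibition above the mean over all tested compounds plus 3 SD, cut at about 4.2% in these data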;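 also: 0% = DAX1-transfected cells with DMSO and 100% = empty-vector control cells with DMSO; inhibition shows as a rise in luminescence from relieved DAX1 repression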
Target sequence (P51843 207-470 limits assumed): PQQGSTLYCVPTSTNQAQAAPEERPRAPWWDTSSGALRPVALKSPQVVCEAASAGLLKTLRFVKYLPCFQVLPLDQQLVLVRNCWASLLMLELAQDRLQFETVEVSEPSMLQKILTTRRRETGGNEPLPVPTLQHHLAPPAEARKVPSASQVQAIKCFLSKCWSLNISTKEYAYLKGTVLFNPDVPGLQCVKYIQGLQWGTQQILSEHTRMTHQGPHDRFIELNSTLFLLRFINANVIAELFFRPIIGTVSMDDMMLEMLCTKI
DAX1 inh-2: inhibitors of DAX1 repression of SF-1 activated StAR promoter; HEK293T StAR-luciferase reporter, SF-1/DAX-1 repression relief; inhibition, % at 6.8 µM; 370,000 compounds, 1.1% hits; AID 652010;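 active = inhibition above the mean over all tested compounds plus 3 SD, cut at about 3.6% in these data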;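 also: 0% = DAX-1 cells with DMSO and 100% = cells lacking DAX-1 with DMSO; higher inhibition means more luminescence from relief of DAX-1 repression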
hcDAF-12 act: H. contortus DAF-12 activation, primary screen | HEK293 hcDAF-12 lit1-tk-luc reporter, luminescence; 0% DMSO, 100% Δ7-dafachronic acid | activation, % at 6.8 µM | 370,000 compounds, 1.4% hits;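 active = activation above the mean of all tested compounds plus 3 SD, cut at about 5.5% in these data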;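 also: 100% = response to 3 µM Δ7-dafachronic acid high control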
DAX1 inh confirm: NR0B1 (human) inhibition, confirmation; shares compounds with DAX1 inh-2; HEK293T StAR-promoter luciferase reporter, SF-1/DAX-1 repression; inhibition, % at 6.8 µM; 2,400 compounds, 87% hits; AID 652134;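 active = inhibition above the average of every tested compound plus 3 SD, cut at about 3.8% in these data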;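 also: 0% = DAX-1 cells with DMSO and 100% = no DAX-1 control cells with DMSO; active compounds raise luminescence by relieving repression of the StAR reporter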
SF1 AF2mut Luc: nonselective inhibitor or artifact in SF-1 mutant DAX1 counter-screen; shares compounds with DAX1 inh-2; HEK293 StAR-luciferase, SF-1 AF2 mutant, luminescence; inhibition, % at 6.8 µM; 2,400 compounds, 78% hits; AID 652136;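 active = inhibition above the mean of all tested compounds plus 3 SD, cut at about 3% in these data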;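 also: 0% = DAX-1 transfected cells with DMSO and 100% = cells without DAX-1 with DMSO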
An asterisk follows results filed as active; · = not tested or not shown.

SMILES	ssDAF-12 act	hgDAF12 agonist	Wee1 stabilizer	DAX1 inh-1	DAX1 inh-2	hcDAF-12 act	DAX1 inh confirm	SF1 AF2mut Luc
CN(CCO)c1ccc2c(c1)Oc1ccccc1CN(Cc1cn(Cc3cccc(C(F)(F)F)c3)nn1)S2(=O)=O	-1.4	-3.5	·	·	-0.9	-2.8	·	·
CCOC(=O)C1C(c2ccc(C(=O)O)cc2)NC(=O)NC1(O)C(F)(F)F (configuration not stated)	-1.2	0.6	·	-0.5	0.7	0.4	·	·
O=C(Nc1ccccn1)c1ccc(C(=O)c2ccccc2)cc1	-0.5	12.6*	·	0.3	9.0*	3.0	10.9*	4.7*
COc1ccc(OCc2nc3ccccc3[nH]2)cc1	0.4	10.1	7.2	1.6	5.7*	2.2	13.1*	8.4*
Cc1ccc2nc(N/C(=N/S(=O)(=O)c3ccc(F)cc3)c3ccccc3)sc2c1	0.1	8.2	-1.9	2.2	1.7	0.3	·	·
N#Cc1ccc(C23OCCN2CCn2c3c3ccccc3[n+]2[O-])cc1 (configuration not stated)	-0.1	0.2	·	1.2	-0.6	2.4	·	·
COC(=O)C[C@H]1CC[C@@H]2[C@H](COc3ccc(NC(=O)c4cnccn4)cc3C(=O)N2C)O1	-0.9	6.7	·	·	1.6	-2.1	·	·
CCCN(CCC)c1ncnc2c1cnn2-c1ccc(OC)cc1	0.3	10.2	5.1	0.6	5.3*	4.6	14.0*	3.1*
COc1ccccc1Cc1c(-c2ccc(C)cc2)nc2ccc(Br)cn12	0.6	23.1*	·	·	7.4*	6.3*	8.2*	5.6*
COc1ccccc1-c1ccc([C@@H]2C[C@H]3[C@H](CON3C)CN2C(=O)c2ccc(-c3ccccc3)cc2)cc1	-1.1	-2.5	·	1.8	-1.1	-2.0	·	·
O=C(Nc1ccc(Cl)cc1)Nc1ccc2c(c1)OCO2	0.0	12.5*	·	1.4	6.4*	5.7*	8.7*	6.6*
Cc1cc(O)c(N=Nc2ccc(C(=O)O)cc2)cc1C	0.1	8.3	·	4.3*	5.2*	3.0	21.5*	7.7*
O=C(NCCNC(=O)c1ccc(Cl)cc1Cl)c1ccc(Cl)cc1Cl	-0.8	3.1	·	·	0.3	-1.1	·	·
COc1cccc(/C=N/NC(=O)N/N=C/c2cccc(OC)c2O)c1O	-1.6	-5.5	·	0.2	-0.7	-0.7	·	·
CCCCc1cn([C@@H](CCCCNC(=O)OC(C)(C)C)C(=O)N2CCN(C(=O)OC(C)(C)C)CC2)nn1	-1.6	-0.5	5.4	-1.1	0.8	-1.5	·	·
COc1ccc(-c2coc3cc(OC4OC(CO)C(O)C(O)C4O)cc(O)c3c2=O)cc1 (configuration not stated)	0.5	10.6*	·	2.0	11.1*	5.4	11.2*	5.7*
N#CCC[C@H]1CC[C@]2(CCCN(C(=O)c3ccno3)C2)O1	-1.2	-0.5	·	·	-0.4	-2.1	·	·
Nc1cnn(C2OC(CO)C(O)C2O)c(=O)n1 (configuration not stated)	-1.6	-4.2	-3.2	-0.8	4.6*	1.0	6.8*	-0.2
O=C(NCCc1ccc(Cl)cc1)c1ccc2nccnc2c1	-0.4	8.4	·	2.0	5.4*	3.8	8.2*	7.9*
N#C/C(=C/c1ccc(-c2cc(C(=O)O)cc(C(=O)O)c2)o1)c1nc2ccccc2s1	·	·	-2.4	·	·	·	·	·
CC1=C(C(=O)Nc2ccc(CC(=O)NCc3ccc(OC(C)C)cc3)cc2)SCCO1	1.0*	7.9	·	-0.2	14.6*	5.9*	22.9*	-3.2
Cc1ccc(CC(=O)O/N=C(\N)c2ccccn2)cc1	-0.6	11.2*	·	0.7	5.0*	1.8	4.0*	3.2*
O=C(Nc1cccc(-c2ccc(N3CCOCC3)nn2)c1)c1ccccc1Cl	-0.2	6.1	·	-0.4	5.2*	1.4	5.2*	5.0*
O=C1CCC(=O)N1c1ccc(S(=O)(=O)Nc2ccc(Br)cc2)cc1	-1.0	-1.9	·	-0.6	0.2	-1.1	·	·
Cc1ccc(Nc2cc(-n3nc(C)cc3C)ncn2)c(C)c1	-1.5	2.2	-0.9	-0.2	-0.8	-2.7	·	·
